As usually defined, the AC50 is the concentration at which the activity in the assay is half-maximal.

SMILES strings stand for the structures. Calls of active or inactive are those of the source. Rule for the calls: active = hit-call score of the fitted dose curve at least 0.9, where 1 is the maximum; inactive = score below 0.9.

Read-out in this test: Paternally Expressed 10 (PEG10), PEG10 (gene 23089)
Kind of test: LTEA_HepaRG_PEG10: Life Technologies and Expression Analysis (LTEA) Assay for Paternally Expressed 10 (PEG10) using HepaRG (AID 2283520).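 For AC50: PEG10 transcript by qRT-PCR normalised to ACTB GAPDH and POLR2A.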 Particulars: mRNA level, 48 h; actives raise or lower the signal. The procedure: LTEA_HepaRG is a cell based, multiplexed-readout assay that uses HepaRG, a human liver cell line, with measurements taken at 48 hours after chemical dosing on a 96-well plate.LTEA_HepaRG_PEG10 is one of 102 assay component(s) measured in the LTEA HepaRG cell culture assay. It is a marker of Cell proliferation, survival, death.Data from the assay component LTEA_HepaRG_PEG10 was analyzed into 1 endpoint. This assay endpoint, LTEA_HepaRG_PEG10, was analyzed with bidirectional fitting relative to DMSO as the negative control and baseline of activity. Using a type of inducible reporter, measures of mRNA induction for gain or loss-of-signal activity can be used to understand regulation of transcription factor activity. To generalize the intended target to other relatable targets, this assay endpoint is annotated to the dna binding intended target family, where the subfamily is xenobiotic metabolism.
A total of 1060 chemcials from the ToxCast library were tested in eight-point concentration-response experiments. Cell culture and cytotoxicity assays were conducted at Thermo Fisher Scientific's Custom Services facility (Madison, WI). A single lot of human HepaRG cells (Thermo Fisher Scientific, Frederick, MD) was used for the cell culture experiments. 96-well format collagen type I coated plates of human HepaRG cells were prepared using established methods. Briefly, cryopreserved HepaRG cells were thawed, plated at a density of approximately 100,000 cells/well in HepaRG Thaw, Plate, and General Purpose media (HPRG770, Thermo Fisher Scientific), and incubated for 48 hours. 0.5% DMSO was selected as vehicle control to balance the requisite need of DMSO in HepaRG cultures to maintain differentiation (for example, baseline metabolism, proportions of hepatocytes vs. cholangiocytes), while enabling further hepatic receptor pathway activation (for example, PXR and CAR) in response to chemical exposure. 48 hours after plating, the culture medium was replaced with HepaRG Serum-Free Incudtion Media. Cells were exposed to each test chemical in duplicate and maintained in CO2 incubators for another 48 hours. Chemical plates were thawed to room temperature and 200x concentrations of treatment groups were prepared. 8-point conentration-reponse curves were made with the highest exposure at 100 uM, followed by half-log dilutions, all in 0.5% DMSO. Each test plate contained variouse controls, induction positive controls (1mM phenobarbital), cytotoxicity positive controls ([…] aflatoxin B1), vehicle controls (0.5% DMSO), and total lysis controls (0.5% DMSO). Cell morphology images were taken using an Essen IncuCyte FLR automated microscope, with six 96-well plates imaged in about 24 minutes. Images were captured and exported and JPEG files. Spent culture media was transfered to black-well plates for the LDH assay, and remaining media was sorted at -80 C for later use. Cells were treated with RLT buffer and frozen until shipped for gene expression analysis. Total RNA was isolated from the cell suspension in 75 uL of Buffer RLT (Qiagen, Germantown, MD 20874) by Quintiles/Expression Analysis (Durham, NC) using a custom isolation procedure. Total RNA from each plate well was transferred to a preamplification plate. Fluidigm's 96.96 Dynamic ArrayTM (Fluidigm, Amsterdam, the Netherlands) technology was used for gene expression analyses by quantitative reverse transcription polymerase chain reaction (qRT-PCR, performed by Quintiles/Expression Analysis, Durham, NC)89. Standard TaqManTM Assays (Applied Biosystems/ThermoFisher Scientific, Foster City, CA) were used to assess the expression of 93 genes selected based on their selectivity and sensitivity to important hepatic receptors known to be modulated by environmental chemicals; importance in human hepatocyte functionality; and hepatotoxicity. […]
Take `CCCCCCC(C=O)=Cc1ccccc1`: the compound was classed as inactive. Still for that read-out and setting: under `C/C=C/c1ccc(OC)cc1` stands “inactive”; under `CC(=O)CC(c1ccccc1)c1c(O)c2ccccc2oc1=O` (stereo not given), “inactive”; under `Cc1cc(SC2=C(O)C[C@@](CCc3ccc(N)cc3)(C(C)C)OC2=O)c(C(C)(C)C)cc1CO`, “inactive”. Still for that read-out and setting: the same measure for `O=NO`: “inactive”. Still for that read-out and setting: the same measure for `NC1CCCCC1`: “inactive”. On to `Cc1cc(Cc2ccc(N)c(C)c2)ccc1N`, for which the compound was called inactive. The same measure, in the same setting: under `O=C1NC(=O)C(c2ccccc2)(c2ccccc2)N1` stands “inactive”. As to `Cc1ccc(-c2cc(C(F)(F)F)nn2-c2ccc(S(N)(=O)=O)cc2)cc1`, the AC50 is 64.2 µM (active).

With `C=CCc1ccc(OC)c(OC)c1`, the outcome was inactive. With `Cc1ccc(C(C)(C)C)c(O)c1`, the call was inactive. Same read-out and setting: under `COC(=O)CCCC(=O)OC` stands “inactive”. As for `CCCCc1nc2cccnc2n1Cc1ccc(-c2ccccc2-c2nnn[nH]2)cc1`, the AC50 is 74.6 µM (active). As for `CC(=O)O`, the result was inactive. Still for that read-out and setting: under `OCC(O)CO` stands “inactive”; under `CS(=O)(=O)c1ccc([C@@H](C[C@H]2CCC(=O)C2)C(=O)Nc2cnccn2)cc1Cl`, “inactive”; under `CCCCCCCCCCCCCCCCO`, “inactive”. Still for that read-out and setting: the same measure for `CO[C@@H]1COCC[C@@H]1N[C@@H]1CC[C@@](C(=O)N2CCc3ncc(C(F)(F)F)cc3C2)(C(C)C)C1`: “inactive”; for `CC(C)(C)c1ccccc1`: “inactive”. Same read-out and setting: the same measure for `O=Cc1ccccc1C=O`: “inactive”.

`NC(=Nc1ccccc1)Nc1ccccc1`: the AC50 is 19.3 µM (active). For the compound `CCCCC(CC)COC(=O)CCCCCCCC(=O)OCC(CC)CCCC` (stereo not given), the call was inactive. For the compound `CCOCCOCCO`, the compound was classed as inactive. The same measure, in the same setting: under `C#CC(O)C(CC)CCCC` (stereo not given) stands “inactive”; under `N[C@@H](Cc1c[nH]c2ccccc12)C(=O)O`, “inactive”; under `O=C(Oc1ccccc1)c1cccc(C(=O)Oc2ccccc2)c1`, “inactive”. For the compound `CCN(CC)CCOc1ccc(C(=C(Cl)c2ccccc2)c2ccccc2)cc1`, the call was inactive. Still for that read-out and setting: under `O=C1CCCCC1` stands “inactive”; under `O=C1O[C@H]([C@H](O)CO)C(O)=C1O`, “inactive”. `CCc1cc(C2=C(C(=O)O)N(c3ccccc3C(F)(F)F)S(=O)(=O)c3ccccc32)cc2c1OCO2`: the AC50 was 28.5 µM (active). As to `O=C(O)c1cccnc1`, the compound was classed as inactive. The same measure, in the same setting: under `CC(C)COC(=O)CCCCC(=O)OCC(C)C` stands “inactive”. Consider `O=C1OC(c2ccc(O)cc2)(c2ccc(O)cc2)c2ccccc21`, for which the AC50 was 76.1 µM (active). Still for that read-out and setting: under `CSc1ccc(Oc2ccc(S(N)(=O)=O)cc2CN(C)C)cc1C` stands 72.7 µM (active). On to `CC(=O)O[C@]1(C(C)=O)CC[C@H]2[C@@H]3C=C(Cl)C4=CC(=O)[C@@H]5C[C@@H]5[C@]4(C)[C@H]3CC[C@@]21C`, for which the compound was classed as inactive.

As to `S=c1[nH]c2ccccc2s1`, the outcome was inactive. As for `CC(=O)OC1CC(C)OC(C)O1` (stereo not given), the compound was classed as inactive. With `COC(=O)CCC(=O)OC`, the outcome was inactive. On the same count and under the same terms, under `CCCCCCCC(=O)OC` stands “inactive”. The same measure, in the same setting: the same measure for `Cn1cnc2c1c(=O)[nH]c(=O)n2C`: “inactive”.

Values taken from PubChem BioAssay (EPA / NIEHS).
